Screens deposited in PubChem BioAssay by several laboratories.
Only some compounds are listed: those with a hit (about 2.6% of all), similar ones and a draw of the others.
Mcl1-Bid inh: Mcl-1/Bid interaction inhibition | hit rate 0.97% among 220,000 | Q07820 | inhibition, % at 21.7 µM | AID 1021 | TR-FRET Mcl-1/Bid-Dy647 peptide binding, 1536-well;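 active = compounds that cut the binding signal by more than half at the single screening dose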;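 note: His-tagged Mcl-1 with europium anti-His antibody binding Bid BH3 peptide; 0% = Mcl-1 plus peptide wells and 100% = peptide-only wells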
Target sequence (Q07820 whole entry, looked up): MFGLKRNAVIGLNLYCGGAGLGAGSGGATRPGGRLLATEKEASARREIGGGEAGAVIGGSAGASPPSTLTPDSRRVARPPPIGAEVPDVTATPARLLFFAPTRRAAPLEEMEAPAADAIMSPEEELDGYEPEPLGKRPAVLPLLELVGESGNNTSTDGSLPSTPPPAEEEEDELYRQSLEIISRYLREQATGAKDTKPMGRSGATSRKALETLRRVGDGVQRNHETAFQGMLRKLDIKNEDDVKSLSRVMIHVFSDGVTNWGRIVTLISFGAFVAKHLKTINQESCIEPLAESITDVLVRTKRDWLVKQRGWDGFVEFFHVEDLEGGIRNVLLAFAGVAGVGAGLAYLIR
Mcl1-Noxa inh: disrupts binding of human Mcl-1 to Noxa peptide; Q07820; TR-FRET Mcl-1/Noxa peptide binding, 2 h; inhibition, % at 21.7 µM; hit rate 1.5% among 220,000; AID 1022;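 active = compounds that cut the protein-peptide binding signal by more than 50% relative to plate controls in a single-dose test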;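 note: His-tagged Mcl-1 with rhodamine Noxa BH3 peptide and terbium anti-His antibody; 0% = Mcl-1 plus Noxa peptide wells and 100% = peptide-only wells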
Bim-Mcl-1: human Bim-Mcl-1 interaction inhibition; Q07820; Bead-based flow cytometry, Bim peptide-Mcl-1 binding; inhibition, % at 10 µM; hit rate 0.1% among 190,000; AID 1009; in the data active = inhibition above about 40%;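 note: 0% = no compound tracer wells and 100% = peptide blocker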
eIF4E 4G PPI: blocks eIF4E binding to eIF4G. P63073+Q04637. TR-FRET eIF4E-eIF4GI(517-606) binding, 2 h. inhibition, % at 21.7 µM. hit rate 0.37% among 220,000. AID 782;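 active = inhibition above about 30%, limit read from the data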;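 note: 0% = full FRET control wells and 100% = background wells lacking eIF4GI fragment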
14-3-3 Bad inh: disrupts binding of bovine 14-3-3 zeta to phospho-Bad peptide | AID 781 | TR-FRET 14-3-3zeta/Dy647-pBad peptide displacement, 1 h | inhibition, % at 21.7 µM | hit rate 0.71% among 220,000 | P63103;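 active = inhibition above about 70%, limit read from the data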;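 note: 0% = full 14-3-3 plus peptide FRET controls and 100% = background without 14-3-3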
Target sequence (P63103 whole entry, looked up): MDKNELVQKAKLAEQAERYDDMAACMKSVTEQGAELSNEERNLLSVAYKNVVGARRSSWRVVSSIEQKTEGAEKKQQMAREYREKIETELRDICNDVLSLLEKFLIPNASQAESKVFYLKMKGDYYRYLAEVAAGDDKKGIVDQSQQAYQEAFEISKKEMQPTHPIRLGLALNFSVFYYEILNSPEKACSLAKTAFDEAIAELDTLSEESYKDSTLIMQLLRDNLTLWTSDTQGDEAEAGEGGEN
MCL1 BIM primary: disrupts human MCL1 binding to BIM-BH3 peptide; Q07820; GST-MCL1 / FITC-Bim-BH3 fluorescence polarization; inhibition, % at 10.9 µM; hit rate 0.68% among 320,000;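 active = inhibition above the mean inhibition of all tested compounds plus 3 SD, set per campaign, cut at about 40% in these data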;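 note: 0% = DMSO wells and 100% = unlabeled Bim-BH3 peptide control; higher means more loss of mP so more displacement of Bim peptide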
Numbers without * were called inactive; . = no result shown; [ ] = remark or other dose.

SMILES	Mcl1-Bid inh	Mcl1-Noxa inh	Bim-Mcl-1	eIF4E 4G PPI	14-3-3 Bad inh	MCL1 BIM primary
O=C(CC(NC(=O)C(F)(F)F)c1ccccc1)Nc1nnc(CCc2ccccc2)s1 (configuration not stated)	2	7	-21	0	2	1
O=C(NNc1c2ccccc2nc2ccccc12)c1ccc(Cl)cc1	.	.	.	.	.	8
O=C(CN1CCCc2ccccc21)NCc1ccc2c(c1)OCO2	-23	11	-3	-6	-7	52*
O=C1CC(=C(c2ccccc2)c2ccccc2)C(=O)N1CCCCN1CCN(c2ccccc2)CC1	-1	5	-3	7	76*	0
Cc1ccc(NC(=O)CCSc2nc(C)cc(C)n2)cc1	3	-11	-3	-1	5	-1
CCc1ccc2[nH]c(=O)c(C(c3nnnn3CC3CCCO3)N3CCN4CCCC4C3)cc2c1 (configuration not stated)	95*	10	1	-7	-7	6
Cc1ccc(S(=O)(=O)Nc2csc(C)c2C(=O)O)cc1	19	54*	.	2	73*	26
COC(=O)N(NC(=O)C(O)(c1ccccc1)c1ccccc1)c1ccccc1	60*	16	-6	3	-2	-4
Cc1ccc(C(C)(C)NC(=O)C2CCC(=O)N(CC3CCCCC3)C2)cc1 (configuration not stated)	.	.	.	.	.	-1
CC(=O)C1=C(C)NC(SCc2ccc(C#N)cc2)=C(C#N)C1c1ccco1 (configuration not stated)	-32	37	0	44*[fluorescence artefact?]	-23	-6
Cc1occc1C(=O)NNC(=S)NCc1ccccc1	-67	22	60*	-6	0	11
COc1cc(-c2nc(-c3ccc4c(c3)-c3ccccc3S4(=O)=O)c(-c3ccccc3)[nH]2)cc(OC)c1O	10	58*	2	4	6	8
CSc1nc(-c2ccc(C)cc2)[nH]c1S(=O)(=O)c1ccccc1	3	26	2	-7	23	-19
Cc1cc(Cl)ccc1NC(=S)N1CCN(Cc2ccc3c(c2)OCO3)CC1	-26	17	-2	-3	-1	3
CCOC(=O)c1c(C)[nH]c(C(=O)CN2CC(C)OC(C)C2)c1C (configuration not stated)	-13	4	-5	-4	3	1
CN1CCN(C(=O)C23CC4CC(C2)CC(c2ccccc2)(C4)C3)CC1	1	10	0	3	0	15
COc1ccccc1OCCCCCc1c(C)n[nH]c1C	4	10	-3	-2	72*	-3
CCc1ccc(N2C(=O)CN(Cc3cccs3)C2=S)cc1	-17	3	-3	-4	5	1
COc1ccc(NC(=O)COC(=O)Cn2nnc3ccccc32)cc1	-2	-21	-4	2	6	-2
O=C(c1ccc(Cl)c(S(=O)(=O)NCc2cccnc2)c1)N1CCCC1	.	.	.	.	.	12
COc1cc2cc(C(c3nnnn3C3CCCC3)N(C)C3CCCCC3)c(=O)[nH]c2cc1OC (configuration not stated)	12	24	-9	30*	8	-3
COc1cc(CC(=O)NCC(C)(C)N2CCOCC2)cc(OC)c1OC	.	.	.	.	.	-1
COc1ccc(N2C(=O)CC(N3CCN(c4cccc(Cl)c4)CC3)C2=O)cc1 (configuration not stated)	.	.	.	.	.	13
O=C(Cc1csc(N2CCOCC2)n1)N/N=C/c1ccc(O)c(O)c1O	-40	85*	2	10	29	.
Nc1nnc(CSCc2ccccc2Cl)s1	-6	5	.	1	-8	6
SMILES	Mcl1-Bid inh	Mcl1-Noxa inh	Bim-Mcl-1	eIF4E 4G PPI	14-3-3 Bad inh	MCL1 BIM primary
CCCCn1c(NCc2ccc(N(C)C)cc2)nc2ccccc21	-30	89*	.	4	2	0
O=C(CCc1ccccc1)NNC(=S)NC(=O)c1ccc(Cl)cc1	-129	-66	-1	1	-20	11
CCOc1ccc(N(C)S(=O)(=O)c2ccc3[nH]cc(C(=O)NCC4CCCO4)c(=O)c3c2)cc1 (configuration not stated)	11	45	4	2	22	-6
CCC1=CC(c2ccccc2)n2ncnc2N1 (configuration not stated)	.	.	.	.	.	-1
COC(=O)N/N=C/c1cccs1	-6	-1	-12	1	-2	0
FC(F)Sc1ccc(-n2c(-c3ccc(Cl)cc3)c[n+]3c2CCC3)cc1	2	-11	-4	5	-6	-1
O=C(Nc1cccc(N2CCCC2)c1)c1cccs1	-67	51*	0	-2	4	1
O=C(c1ccccc1)N1CCN(C(=O)c2ccc([N+](=O)[O-])cc2)CC1	10	54*	-3	-3	-4	-12
COc1ccc(C2/C(=C(/O)c3ccc(F)cc3)C(=O)C(=O)N2c2ccccn2)cc1OC (configuration not stated)	.	.	.	.	.	5
CCN(CC(=O)Nc1ccccc1OC)C(=O)c1cc(S(=O)(=O)N2CCCCCC2)ccc1OC	.	.	.	.	.	2
CCN(c1ccc(NC(=O)COC(=O)CCc2cc(OC)c(OC)c(OC)c2)cc1)C(C)C	-11	59*	-6	14	1	.
Cc1ccc(/C=C/C(=O)NCc2ccc(S(N)(=O)=O)cc2)o1	-41	53*	-5	0	-11	.
CCOC(=O)c1[nH]cnc1C(=O)Nc1ccncc1	83*	-11	-1	3	3	1
CCOC(=O)C(=CNNc1cccc(Cl)c1)C(=O)OCC	-30	52*	.	4	-5	-2
CCNCC(O)COCC(O)CNCC (configuration not stated)	-14	-6	-3	46*	4	5
CCc1nc(C)ccc1OCC(=O)NCCCN(C)C	55*	32	-3	-4	68	0
C/C(=N/NC(=O)Cc1cccn1C)c1ccccc1	-65	-4	0	12	1	8
CCOc1c(C(N)=O)c(-c2ccccc2)c2c(=O)[nH]c3ccccc3n12	99*	3	-7	4	8	7
C1=CC2CC1CC2CN1CCN(c2ccccc2)CC1 (configuration not stated)	12	34	0	0	75*	-2
O=C(COc1ccc2ccccc2c1)NNC(=O)c1ccc([N+](=O)[O-])cc1	12	82*	-3	-2	-3	-4
COc1ccc2cc3c(N)nn(C(=O)c4cccc(F)c4)c3nc2c1	-23	-38	.	75*	11	-8
O=C(O)c1cccc(NC2=C(Cl)C(=O)c3ccccc3C2=O)c1	17	87*	6	5	13	.
COc1ccc(C(c2nnnn2Cc2cccs2)N2CCN(c3ccccc3F)CC2)cc1OC (configuration not stated)	12	15	-1	-10	83*	-3
O=C(CCN1C(=O)/C(=C/c2ccccc2)SC1=S)NNC(=O)c1cccnc1	-1	19	0	4	-5	5
